# Measured values published in the supplement of paper PMC10981050.
# Where “and” joins values, the source holds several entries; their conditions need not be identical. Equal values may be shown once. Where a name gives a salt, the structure may show the parent alone.
# Assays:
# Assay in all cases: cell viability relative to vehicle control; higher = less cytotoxic
# Conditions in all cases: 10 µM
# K562 = tested on: K562
# How it was run: (§1)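 Each screen used CRISPR-edited mutant and wild-type clones from four leukaemia lines. Compounds were acoustically dispensed at a single 10 µM dose, and CellTiter-Glo luminescence was read after 48 h with the supernatant first removed. Viability was analysed in Genedata Screener and given as percent of the on-plate vehicle control.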
# MARIMO = tested on: MARIMO
# How it was run: as §1
# MOLM14 = tested on: MOLM14
# How it was run: as §1
# OCI-AML2 = tested on: OCI-AML2
# How it was run: as §1
SMILES,cell viability (K562; SRSF2 genotype: SRSF2 P95H/wt),cell viability (K562; SRSF2 genotype: SRSF2 wt/wt),cell viability (MARIMO; SRSF2 genotype: SRSF2 P95H/wt),cell viability (MARIMO; SRSF2 genotype: SRSF2 wt/wt),cell viability (MOLM14; SRSF2 genotype: SRSF2 P95H/wt),cell viability (MOLM14; SRSF2 genotype: SRSF2 wt/wt),cell viability (OCI-AML2; SRSF2 genotype: P95H/wt),cell viability (OCI-AML2; SRSF2 genotype: wt/wt)
Oc1ccc2ccccc2c1N=Nc1ccc(N=Nc2ccccc2)cc1 [Solvent Red 23],83.7% and 81.2%,82%,82.6%,90.8%,76%,85.3%,75.3%,78.7%
CC(=O)OC1CCC2C3CCc4cc(O)ccc4C3CCC12C (stereo not drawn),96.5% and 85%,90.6%,85.8%,98.9%,96.9%,96.2%,87.7%,96.1%
COc1cc(CCc2cc(NC(=O)c3ccc(N4CC(C)NC(C)C4)cc3)n[nH]2)cc(OC)c1 (stereo not drawn),68.8% and 79.7%,59.6%,46%,42.1%,14.4%,21.5%,8.06%,17.9%
COc1c(N2CCNC(C)C2)c(F)cc2c(=O)c(C(=O)O)cn(C3CC3)c12 (stereo not drawn) [Gatifloxacin],97.2% and 103%,108%,112%,108%,102%,101%,104%,100%
CCOC(=O)C1=C[C@]2(CC)CCCN3CCc4c(n1c1ccccc41)[C@@H]32 [Vinpocetine (Cavinton)],93.6% and 101%,95.6%,96.5%,110%,101%,101%,89.5%,101%
COC(=O)[C@@H]1[C@H]2C[C@H]3c4[nH]c5ccccc5c4CCN3C[C@@H]2CC[C@@H]1O [Yohimbine hydrochloride (Antagonil)],103% and 98.2%,96.5%,95.8%,103%,95%,102%,94.9%,96.1%
CC(COc1ccccc1Cc1ccccc1)N1CCCCC1 (stereo not drawn) [Benproperine phosphate],82.8% and 87.2%,91.3%,70.4%,78.5%,82.5%,88.2%,93.7%,84.7%
"CC(C)C12CCC(C)(CC1)O2 [1,4-Cineole]",104% and 101%,104%,103%,103%,105%,110%,99.4%,97.7%
Nc1nc(NC2CC2)cc(-c2cccc(Cl)c2Cl)n1,26.5% and 36.8%,41.5%,41.3%,38%,34.5%,21.5%,60.8%,48.5%
O=C(O)Cc1cccc2ccccc12 [Potassium 1-Naphthaleneacetate],92.5% and 95.9%,97%,97.4%,97.8%,90.8%,95.4%,103%,98.8%
NC(=O)c1cccc2[nH]c(-c3ccc(C4CCCN4)cc3F)nc12 (stereo not drawn),94.1% and 89.6%,80.1%,72.9%,80.5%,47.7%,33%,47.9%,54.3%
COc1ccccc1OCC(O)COC(N)=O (stereo not drawn) [Methocarbamol (Robaxin)],99.3% and 104%,107%,94.9%,106%,109%,104%,98.4%,106%
CC1=C(/C=C/C(C)=C/C=C/C(C)=C/C(=O)O)C(C)(C)CCC1 [All-trans Retinoic Acid (Tretinoin)],88.7% and 90.3%,93%,68.7%,73.6%,54.2%,75.3%,11.3%,37.4%
Cn1cncc1[C@@](N)(c1ccc(Cl)cc1)c1ccc2c(c1)c(-c1cccc(Cl)c1)cc(=O)n2C [Tipifarnib (Zarnestra)],24.9% and 31.7%,34.7%,34.5%,32.9%,29.9%,20.2%,19.9%,26%
CC(C)Oc1ccc2c(=O)c(-c3ccccc3)coc2c1 [Ipriflavone],88.2% and 88.5%,94%,85.2%,88.1%,110%,113%,71.6%,75.8%
Cn1cc(/C=C2\C(=O)Nc3cccnc32)c2ccccc21,98% and 98.2%,96.4%,91.2%,94.3%,25.7%,22.9%,49.4%,56.2%
O=C(O)/C=C/c1ccc(Cn2ccnc2)cc1 [Ozagrel HCl],97.6%,96.3%,92.8%,109%,98.8%,103%,92.6%,105%
N=c1ccn2c(n1)O[C@H]1[C@H](O)[C@@H](CO)O[C@H]12 [Cyclocytidine HCl],92.8% and 103%,101%,27.8%,29%,11.3%,2.48%,9.61%,9.31%
CCC1(c2ccccc2)C(=O)NCNC1=O [Primidone (Mysoline)],113% and 104%,107%,106%,114%,102%,107%,98%,110%
COc1cc2c(cc1O)CC[n+]1cc3c(OC)c(OC)ccc3cc1-2 [Jatrorrhizine chloride],84.4% and 88.5%,90.3%,92.6%,92.9%,97.6%,90.5%,93.5%,91.4%
CCOC(=O)N[C@@H]1CC[C@@H]2[C@@H](C1)C[C@H]1C(=O)O[C@H](C)[C@H]1[C@H]2/C=C/c1ccc(-c2cccc(F)c2)cn1,80.4% and 87%,80.8%,83.3%,82.5%,81.6%,83.6%,65.1%,64.7%
